# Screening results deposited in PubChem by National Center for Advancing Translational Sciences (NCATS).
# BAZ2B inh – blocks human BAZ2B. Q9UIF8. AlphaScreen BAZ2B-H3K14Ac peptide displacement. Potency, µM (highest dose often 114 µM), for inactives: at the highest dose activity change, negative = inhibition, most hits filed as inhibitors. hit rate 4.4% among 360,000. AID 504333; further: on the % scale 0 is the no-effect control and ±100 the full control effect; nearly all actives have a fitted effect of over 60% in size
#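 Inhibition is scored as reduced AlphaScreen emission. The BAZ2B/b-H3(5-23)K14Ac complex (50 nM each) in PBS pH 7.4, 0.01% Tween-20 meets compound (up to 110 uM) for 30 min at RT before bead addition.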
# L3MBTL1 inh – inhibitors of human L3MBTL1. Q9Y468. AlphaScreen L3MBTL1–H3K9me1 peptide binding. Potency, µM (series often up to 57.1 µM), for inactives: top-dose activity, negative = inhibition, usual class: inhibitors. hit rate 0.66% among 230,000; further: on the % scale 0 is the no-effect control and ±100 the full control effect; nearly all actives have a fitted effect of over 60% in size
#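 Read-out is AlphaScreen signal from streptavidin donor and nickel chelate acceptor beads (10 ug/mL final each) bridging L3MBTL1 (50 nM) and biotinylated K9-monomethylated H3(1-15) peptide (75 nM), after 30 min compound exposure at room temperature.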
# JMJD2A Tudor inh – JMJD2A Tudor domain (human) inhibition; O75164; Potency, µM (highest dose often 114 µM), for inactives: at the top dose activity change, negative = inhibition, actives largely listed as inhibitors; AID 504339; AlphaScreen JMJD2A-Tudor / H3K4me3 peptide binding; hit rate 4.4% among 390,000; further: on the % scale 0 is the no-effect control and ±100 the full control effect; nearly all actives have a fitted effect of over 50% in size
# HP1b chromo inh – HP1-beta chromodomain-methylated histone interaction inhibition | hit rate 0.56% among 390,000 | Potency, µM (doses to about 114 µM), without a hit: at the highest dose activity change, negative = inhibition, usual class: inhibitors | AlphaScreen HP1-beta / biotin-H3K9me3 peptide binding | AID 540317; further: nearly all actives have a fitted effect of over 70% in size
# Target sequence (P83916 whole entry, looked up): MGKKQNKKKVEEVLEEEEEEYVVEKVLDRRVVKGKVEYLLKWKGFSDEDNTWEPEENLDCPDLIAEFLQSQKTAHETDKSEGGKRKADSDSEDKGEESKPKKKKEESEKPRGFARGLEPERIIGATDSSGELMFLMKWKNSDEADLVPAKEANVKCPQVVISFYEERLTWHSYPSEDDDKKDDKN
#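 HP1-beta protein (50 nM final) preincubated 30 min at room temperature with biotinylated H3(1-18)K9me3 peptide (50 nM) in PBS pH 7.4, 0.01% Tween-20, then compound added for 30 min. AlphaScreen streptavidin donor/nickel chelate acceptor beads (10 ug/mL final), 30 min dark, luminescence read.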
# G9a inh – inhibitors of human histone lysine methyltransferase G9a | Q96KQ7 | G9a H3K9 monomethylation, AlphaScreen, 2 h | Potency, µM (highest dose often 102 µM), for the others: at the highest dose activity, negative = inhibition, actives largely listed as inhibitors | hit rate 8.8% among 350,000 | AID 504332; further: on the % scale 0 is the no-effect control and ±100 the full control effect; nearly all actives have a fitted effect of over 75% in size
# Target sequence (Q96KQ7 913-1193 limits assumed): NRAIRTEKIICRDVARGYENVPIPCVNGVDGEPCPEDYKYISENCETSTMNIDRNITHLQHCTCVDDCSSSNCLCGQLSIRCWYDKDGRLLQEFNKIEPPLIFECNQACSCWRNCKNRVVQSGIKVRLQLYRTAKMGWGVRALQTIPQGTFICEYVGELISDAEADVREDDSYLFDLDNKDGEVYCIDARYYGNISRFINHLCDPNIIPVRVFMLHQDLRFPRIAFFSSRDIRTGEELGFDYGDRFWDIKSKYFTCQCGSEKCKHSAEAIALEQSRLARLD
#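 Chemiluminescent proximity detection of H3K9 monomethylation, read after 10 min bead incubation in the dark. Reaction: 20 nM G9a, 500 nM biotin-H3K9 peptide, 20 uM SAM cofactor, 2 h, room temperature, following 15 min enzyme-compound preincubation.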
# Sfp PPTase inh – blocks B. subtilis Sfp PPTase activity. Q9F4F7. Biochemical Sfp PPTase activity, qHTS. Potency, µM, for the others: largest response in the series, negative = inhibition, hits mostly inhibitors. hit rate 3.5% among 310,000;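 further: the enzyme is Sfp with the accession as filed and its product quenches rhodamine fluorescence; 0% = enzyme reaction without inhibitor and -100% = no enzyme wells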
#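 Buffer: 50 mM Hepes-Na pH 7.6, 10 mM MgCl2, 0.01% Nonidet P-40, 0.01% BSA. Enzyme 15 nM, pre-exposed to compound 15 min; substrates then added and fluorescence change tracked over 30 min.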
# An asterisk follows results filed as active; u = inconclusive; x = not tested or not shown; [ ] = dose if it differs, or a comment. The list is not random: actives were taken first. Their share in the collection is about 12%. The call rests on the fitted dose curve; in most records, active means well fitted curve in the direction sought with a large enough effect; inconclusive means small, poorly fitted or top-dose-only effect, or another doubt; inactive means no such curve, though single readings can be large; an effect the other way counts as inactive or inconclusive. Potency means the concentration at half of the fitted maximal effect.
SMILES,BAZ2B inh,L3MBTL1 inh,JMJD2A Tudor inh,HP1b chromo inh,G9a inh,Sfp PPTase inh
CCOC(=O)C1(C)C=C(Nc2cccc(C)c2)C(=O)N1c1ccccc1 (stereo unspecified),12.9%,x,-2.8%,26.0%,u,x
Cc1sc(NC(=O)c2ccco2)c(C(c2cccnc2)N2CCN(C)CC2)c1C (stereo unspecified),-22.4%[57.1 µM],-2.5%,-27.8%,17.8%,-11.4%,-0.5%
Cn1ncc(Cl)c1C(=O)N/N=C/c1ccccn1,22.4µM*,-15.6%,u,22.0%,61.1%[59 µM],u
O=C(CC1CS(=O)(=O)CC1CC(=O)Nc1ccc2c(c1)OCCO2)Nc1ccc2c(c1)OCCO2 (stereo unspecified),u,19.1%,-31.5%,-9.5%,x,22.4µM*
CCOc1ccc2nc(NS(C)(=O)=O)sc2c1,-17.3%,33.8%[11.4 µM],-19.0%,45.6%,7.08µM*,-26.3%
COc1cc(C)c(/C=C/C(C)=C/C=C/C(C)=C/C(=O)O)c(C)c1C,x,x,56.2µM*,9.7%,u,-13.1%
CC(=NNS(=O)(=O)c1cccc([N+](=O)[O-])c1)c1ccc(-n2ccnc2)cc1,x,5.1%,-24.3%,0.2%,x,x
Fc1ccc(C2=Nc3cccc4cccc(c34)N2)cc1,-33.1%,0.6%,-32.4%,-21.3%,u,0.6%
CCOC(=O)c1c(Nc2nc(C)c(C(=O)NC)s2)sc(C)c1C,-0.1%,2.7%,-21.6%,11.9%,u,39.8µM*
COc1ccc(NC(=O)C(C)Sc2cc(-c3ccccc3)nc(C)n2)cc1Cl (stereo unspecified),1.4%,x,10.6%,48.6%,3.7%[59 µM],x
N#CCCn1c(=O)c(-c2cc(F)cc(F)c2)nc2cnc(N3CCOCC3)nc21,x,x,x,x,-5.4%[0.501 µM],18.2%
COc1ccc(/C=N/Nc2ncnc3sc4c(c23)CCCC4)cc1OC,-27.2%,-1.6%,-17.5%,16.6%,33.8%[59 µM],-8.3%
Cc1cc(NC(=O)CSc2nc3ccsc3c(=O)n2Cc2ccccn2)n[nH]1,79.4µM*,-4.6%,-35.8%,18.0%,102.2%[59 µM],13.3%
O=C(O)[C@H](Cc1c[nH]c2ccccc12)N1C(=O)C2=CCCC=C2C1=O,x,x,x,x,x,-0.5%
Cc1ccc(C(=O)N2CCc3cc(CNC(=O)CCc4ccccc4)ccc32)cc1,-6.7%,x,-16.0%,21.8%,2.5%[59 µM],x
CCC(=O)Nc1cc(C)c(NC(=O)C23CC4CC(CC(C4)C2)C3)cn1,13.4%,-0.6%,1.3%,51.0%,1.12µM*,-13.3%
Cc1cccc(NC(=O)C(=O)N/N=C/c2ccncc2)c1,-9.5%,3.2%,-10.4%,33.4%,u,3.9%
O=C(c1cc(-c2ccccc2Cl)on1)N1CCN(C(=O)c2ccco2)CC1,-3.9%,-2.5%,-28.5%,18.6%,-0.2%,11.8%
Cc1ccc(-c2nnc(Nc3ccc(F)cc3)c3ccccc23)cc1S(=O)(=O)N1CCN(C)CC1,-1.4%,x,-12.8%,33.8%,-26.7%[59 µM],x
CN(C)c1ccc(CNCC2CCCO2)cc1 (stereo unspecified),1.3%,-0.3%,-17.2%,26.8%,u,4.3%
CCOC(=O)N1CCN(S(=O)(=O)c2ccc(C(=O)Nc3sc4c(c3C(N)=O)CCN(CC)C4)cc2)CC1,u,x,-26.4%,22.1%,50.1µM*,-5.7%
Cc1ccc(-c2noc(C3CCCN(C(=O)c4ccccc4)C3)n2)o1 (stereo unspecified),-23.0%,x,-15.9%,25.9%,u,-13.9%
COc1ccc(C2c3c(ncn(CCN4CCOCC4)c3=N)Oc3ccc4ccccc4c32)cc1 (stereo unspecified),-37.5%,x,u,-0.5%,23.3%[12.7 µM],-9.6%
CCn1cc(C(=O)NCCCN(CC(C)C)CC(C)C)c(=O)c2cc(S(=O)(=O)N3CCOCC3)ccc21,-1.3%,x,1.5%,27.3%,x,0.7%
CCOc1ccc(/C=C2\SC(=S)NC2=O)cc1OC,u,-13.3%,-31.0%,-4.5%,12.6µM*,-6.4%
SMILES,BAZ2B inh,L3MBTL1 inh,JMJD2A Tudor inh,HP1b chromo inh,G9a inh,Sfp PPTase inh
Cc1cnc(NC(=O)c2ccncc2)s1,-29.2%,-6.0%,4.5%,10.9%,50.1µM*,9.5%
COc1ccc2[nH]c3c(c2c1)CCN1C(=O)C(CC(=O)NCc2ccc(OC)c(OC)c2)C[C@H](C(=O)N2CCOCC2)[C@@]31CCC1CCCC1 (stereo partly specified),x,-5.1%,50.1µM*,5.2%,x,x
Cc1cc(C)c2c(n1)sc1c(-c3ccccc3)c(C#N)c(N)nc12,27.2%,4.3%,u,25.7%,7.94µM*,-8.3%
Cn1cc(CCNC(=O)CC2C(=O)NCCN2CC(c2ccccc2)c2ccccc2)cn1 (stereo unspecified),-7.4%,-1.8%,-35.1%,56.7%,12.6µM*,3.6%
CCCN1C(=O)/C(=c2\sc3nc(=O)c(Cc4ccc(C)cc4)nn3c2=O)c2ccccc21,u,-2.6%,u,u,x,20µM*
Cc1ccc(CN(C(=O)COc2ccc(Br)cc2)C2CCS(=O)(=O)C2)o1 (stereo unspecified),u,x,25.1µM*,-7.6%,-7.6%,-0.2%
COC(=O)c1sc(-c2ccc(C(C)(C)C)cc2)cc1NC(=O)CCC(=O)O,-28.0%,x,-16.4%,57.8%,70.8µM*,-8.1%
Nc1ccc(N2CCCCC2)cc1N1CCCCC1,35.5µM*,u,28.2µM*,u,2.51µM*,31.6µM*
CN1CCc2c(sc(NC(=O)C3CCCN3S(=O)(=O)c3ccc(Cl)s3)c2C(N)=O)C1 (stereo unspecified),-2.6%,-11.4%,-11.1%,17.1%,44.7µM*,x
Cn1c(SCc2c(F)cccc2Cl)nc2ccccc2c1=O,-0.6%,9.3%,15.2%,98.1%,-1.9%[2.33 µM],x
O=C(Nc1ccccc1OCc1cc(=O)n2ccccc2n1)c1cccc(Br)c1,7.0%,x,1.6%,25.5%[57 µM],-1.0%[59 µM],x
CCc1nc(C)ccc1OCC(=O)N1CCc2c([nH]c3ccccc23)C1c1ccccn1 (stereo unspecified),-13.1%,-5.4%,u,10.4%,-5.3%,4.1%
O=C(N/N=C/c1cc(Cl)cc([N+](=O)[O-])c1O)NC12CC3CC(CC(C3)C1)C2,8.91µM*,-24.0%,50.1µM*,u,10µM*,-1.5%
COc1ccc(NC(=O)CN(C)C(=O)Cc2ccc3c(c2)CCC3)cc1,-32.8%,x,-20.7%,3.9%,50.1µM*,-19.3%
